Measured values published in PubChem BioAssay.
Calls of active or inactive are those of the source. Unless noted, the rule behind the calls is not given here.

Key:
[1] = tested on: Wnt5a (protein binding on small-molecule microarray); assay: small molecules binding Wnt5a protein – biophysical, small-molecule microarray, 635/667 nm fluorescence, primary screen (AID 1142); conditions: 635 nm fluorescence, higher = more signal;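 note: fluorescence read at 667 nm with signal to noise per printed feature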
[2] = ATP-based viability of Huh7 replicon cells – cell-based, CellTiter-Glo luminescence, basal, 48 h, cytotoxicity control for HCV replication inhibitor project, primary screen (AID 1143); conditions: higher = more signal, called active from +8 up or from −8 down;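 note: Huh7 hepatoma cells carrying a hepatitis C replication reporter with no stimulus; test concentration not given here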
[3] = Pseudomonas biofilm growth suppression – PAO1 strain, BacTiter-Glo luminescence, LB-PBS, primary screen (AID 1144); conditions: P. aeruginosa PAO1 biofilm, 12 h, higher = more signal
[4] = basal CRE-LacZ reporter activity in PC12 – cell-based, unstimulated, primary screen (AID 1145); conditions: no forskolin, luminescence, 4.5 h, higher = more signal, called active from +8 up or from −8 down
[5] = forskolin-driven CRE-LacZ activity in PC12 – cell-based, CRE-LacZ reporter, forskolin-stimulated, primary screen (AID 1146); conditions: luminescence, 4.5 h, higher = more signal, called active from +8 up or from −8 down;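 note: PC12 cells with 6xCRE LacZ reporter stimulated by forskolin 10 µM; beta-galactosidase reporter signal reflecting CREB driven transcription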
[6] = molecular target: Streptavidin (Streptomyces avidinii) (UniProt P22629); assay: compounds binding control protein streptavidin – biophysical, small-molecule microarray, 635/667 nm fluorescence, artefact control for SMM compound annotation, primary screen (AID 1147); conditions: higher = more signal;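 note: signal reflects streptavidin binding to arrayed compounds as a control protein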
Sequence of Streptavidin (Streptomyces avidinii) (P22629 whole entry, looked up): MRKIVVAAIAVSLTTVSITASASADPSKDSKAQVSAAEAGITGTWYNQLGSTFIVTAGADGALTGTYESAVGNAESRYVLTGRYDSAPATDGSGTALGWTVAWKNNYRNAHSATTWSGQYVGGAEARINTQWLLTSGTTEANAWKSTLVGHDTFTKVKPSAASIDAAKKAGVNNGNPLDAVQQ

[7] = probe aInhba binding on compound microarray – biochemical, small-molecule microarray, 635/667 nm fluorescence, primary screen (AID 1148); conditions: higher = more signal;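 note: score merges 667nm spot fluorescence with signal-to-noise for antibody binding to printed compounds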
Torsin-1A (Homo sapiens) [8] = molecular target: Torsin-1A (Homo sapiens) (UniProt O14656); assay: TOR1A wild-type binding on microarray – cell lysate, small-molecule microarray, lysate, 635/667 nm, primary screen (AID 1149); conditions: COS7 hTOR1A-WT lysate, 635 nm fluorescence, higher = more signal
Sequence of Torsin-1A (Homo sapiens) (O14656 whole entry, looked up): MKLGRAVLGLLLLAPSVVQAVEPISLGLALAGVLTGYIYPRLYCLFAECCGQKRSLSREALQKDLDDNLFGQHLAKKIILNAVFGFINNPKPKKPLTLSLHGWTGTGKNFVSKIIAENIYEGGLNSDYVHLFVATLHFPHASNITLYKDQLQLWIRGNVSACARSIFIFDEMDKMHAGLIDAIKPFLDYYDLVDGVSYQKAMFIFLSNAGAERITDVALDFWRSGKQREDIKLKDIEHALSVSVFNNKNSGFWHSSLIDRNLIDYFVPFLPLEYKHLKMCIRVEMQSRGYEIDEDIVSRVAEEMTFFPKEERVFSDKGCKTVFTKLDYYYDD

Torsin-1A (Homo sapiens) [9] = molecular target: Torsin-1A (Homo sapiens) (UniProt O14656); assay: torsin A mutant lysate binding on microarrays – cell lysate, small-molecule microarray, COS7 lysate, 635/667 nm fluorescence, primary screen (AID 1150); conditions: COS7 hTOR1A mutant lysate, 635 nm fluorescence, higher = more signal;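 note: score pools 667 nm emission and signal to noise measuring lysate protein binding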
[10] = tested on: Sonic hedgehog protein (Shh); assay: Sonic hedgehog microarray binding compounds – biochemical, small-molecule microarray, 635/667 nm fluorescence, primary screen (AID 1151); conditions: 635 nm fluorescence, higher = more signal;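 note: Shh protein binding to compounds spotted on small-molecule microarray slides; score combines spot fluorescence intensity with signal-to-noise across triplicate slides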
[11] = optical density shifts of acrAB sulA E. coli – strain DRC41, OD650, 48 h, E. coli filamentation inducer project, primary screen (AID 1152); conditions: higher = more signal, called active from +8 up or from −8 down;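 note: E. coli MC1000 strain DRC41 lacking acrAB efflux pump and sulA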
[12] = probe aLefty1 binding on compound microarray – biochemical, small-molecule microarray, 635/667 nm fluorescence, primary screen (AID 1153); conditions: higher = more signal;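 note: score merges spot fluorescence with signal-to-noise ratio from the scanned slide images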
[13] = plasmodial surface anion channel blockers, osmotic lysis – cell-based, P. falciparum Indochina, OD700, 1 h, primary screen (AID 1154); conditions: P. falciparum Indochina infected RBC osmotic lysis, higher = more signal, called active from +8 up or from −8 down
[14] = plasmodial surface anion channel blockers, osmotic lysis – cell-based, P. falciparum Indochina, OD700, 2 h, primary screen (AID 1155);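 note: lysis reports solute entry through the parasite surface anion channel PSAC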; conditions: P. falciparum Indochina infected erythrocytes, higher = more signal, called active from +8 up or from −8 down
[15] = changes in parasitized red cell lysis, either direction – P. falciparum Indochina, OD700, 3 h, PSAC antagonist project, primary screen (AID 1156); conditions: P. falciparum-infected erythrocytes, osmotic lysis, higher = more signal, called active from +8 up or from −8 down
[16] = plasmodial surface anion channel blockers, osmotic lysis – cell-based, P. falciparum Indochina, OD700, 18 h, primary screen (AID 1157); conditions: P. falciparum Indochina infected erythrocytes, osmotic lysis OD700, 18 h; higher = more signal, called active from +8 up or from −8 down
[17] = S6 kinase pathway phospho-S6 level changes – cell-based, A549, cytoblot, luminescence, serum-stimulated, primary screen (AID 1158); conditions: 5 h, higher = more signal;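 note: serum-stimulated A549 lung adenocarcinoma cells; signal is phosphorylated S6 detected by cytoblot immunostaining with HRP secondary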
[18] = molecular target: NADPH oxidase 2 (Homo sapiens) (UniProt P04839); assay: compounds shifting NOX2 Amplex Red fluorescence – cell-based, HEK293-NOX2, PMA-stimulated, NOX inhibitor project, primary screen (AID 1159); conditions: 45 min, higher = more signal, called active from +8 up or from −8 down; note: test concentration not given here
Sequence of NADPH oxidase 2 (Homo sapiens) (P04839 whole entry, looked up): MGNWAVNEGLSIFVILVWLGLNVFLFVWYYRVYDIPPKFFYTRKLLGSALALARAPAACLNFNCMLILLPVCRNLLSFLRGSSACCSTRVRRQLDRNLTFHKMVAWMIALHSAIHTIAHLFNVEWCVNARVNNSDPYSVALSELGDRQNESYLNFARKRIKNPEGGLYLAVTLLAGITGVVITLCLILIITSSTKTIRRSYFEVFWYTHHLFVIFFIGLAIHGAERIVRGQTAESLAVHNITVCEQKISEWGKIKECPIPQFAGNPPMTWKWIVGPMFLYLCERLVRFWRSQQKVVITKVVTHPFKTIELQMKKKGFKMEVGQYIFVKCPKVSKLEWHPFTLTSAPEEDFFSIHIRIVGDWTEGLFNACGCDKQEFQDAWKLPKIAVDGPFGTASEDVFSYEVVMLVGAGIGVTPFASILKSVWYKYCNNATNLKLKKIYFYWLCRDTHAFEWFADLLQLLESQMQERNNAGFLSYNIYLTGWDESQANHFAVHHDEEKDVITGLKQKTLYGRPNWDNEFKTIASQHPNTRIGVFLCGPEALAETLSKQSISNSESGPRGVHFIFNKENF

[19] = molecular target: NADPH oxidase 4 (Homo sapiens) (UniProt Q9NPH5); assay: compounds shifting NOX4 Amplex Red fluorescence – cell-based, HEK293-NOX4, tetracycline-induced, NOX inhibitor project, primary screen (AID 1160); conditions: HEK293-NOX4, Amplex Red H2O2 fluorescence, 45 min; higher = more signal, called active from +8 up or from −8 down
Sequence of NADPH oxidase 4 (Homo sapiens) (Q9NPH5 whole entry, looked up): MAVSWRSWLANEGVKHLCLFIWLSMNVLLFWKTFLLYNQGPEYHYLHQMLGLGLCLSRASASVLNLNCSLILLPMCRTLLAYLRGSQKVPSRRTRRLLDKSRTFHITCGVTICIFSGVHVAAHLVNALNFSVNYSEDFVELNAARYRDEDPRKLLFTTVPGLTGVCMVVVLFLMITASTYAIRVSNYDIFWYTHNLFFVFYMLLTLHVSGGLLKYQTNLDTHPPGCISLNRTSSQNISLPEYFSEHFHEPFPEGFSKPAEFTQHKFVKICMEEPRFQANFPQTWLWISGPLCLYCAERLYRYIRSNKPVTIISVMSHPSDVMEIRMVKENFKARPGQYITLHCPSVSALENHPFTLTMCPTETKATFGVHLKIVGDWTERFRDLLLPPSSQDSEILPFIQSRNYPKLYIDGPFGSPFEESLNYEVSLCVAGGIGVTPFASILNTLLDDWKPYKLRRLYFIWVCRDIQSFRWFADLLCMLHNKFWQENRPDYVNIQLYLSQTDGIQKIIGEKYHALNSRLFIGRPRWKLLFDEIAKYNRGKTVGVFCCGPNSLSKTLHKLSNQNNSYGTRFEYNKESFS

[20] = molecular target: NADPH oxidase 5 (Homo sapiens) (UniProt Q96PH1); assay: compounds shifting NOX5 Amplex Red fluorescence – cell-based, HEK293-NOX5, NOX inhibitor project, primary screen (AID 1161); conditions: HEK293-NOX5, ionomycin, 45 min, higher = more signal
Sequence of NADPH oxidase 5 (Homo sapiens) (Q96PH1 whole entry, looked up): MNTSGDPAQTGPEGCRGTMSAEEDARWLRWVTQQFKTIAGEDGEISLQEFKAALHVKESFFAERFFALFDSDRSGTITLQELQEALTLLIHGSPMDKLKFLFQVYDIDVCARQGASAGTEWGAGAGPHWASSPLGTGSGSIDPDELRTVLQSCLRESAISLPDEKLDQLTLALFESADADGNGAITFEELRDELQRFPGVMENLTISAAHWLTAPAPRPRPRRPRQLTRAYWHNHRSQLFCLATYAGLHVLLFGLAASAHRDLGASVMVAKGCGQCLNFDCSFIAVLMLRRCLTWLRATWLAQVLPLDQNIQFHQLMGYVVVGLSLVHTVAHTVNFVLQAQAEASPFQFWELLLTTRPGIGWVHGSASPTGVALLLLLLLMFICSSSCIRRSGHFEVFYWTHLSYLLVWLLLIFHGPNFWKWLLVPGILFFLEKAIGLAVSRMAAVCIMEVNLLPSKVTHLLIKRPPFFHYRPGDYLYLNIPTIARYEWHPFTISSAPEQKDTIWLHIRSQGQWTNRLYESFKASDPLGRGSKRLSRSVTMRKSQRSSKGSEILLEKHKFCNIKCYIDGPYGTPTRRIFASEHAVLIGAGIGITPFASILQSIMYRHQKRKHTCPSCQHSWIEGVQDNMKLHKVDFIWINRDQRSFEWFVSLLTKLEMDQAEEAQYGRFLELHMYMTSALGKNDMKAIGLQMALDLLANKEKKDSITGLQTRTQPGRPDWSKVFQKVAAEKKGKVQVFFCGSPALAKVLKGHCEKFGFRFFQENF

| SMILES | composite z-score [1] | z-score [2] | z-score [3] | z-score [4] | z-score [5] | composite z-score [6] | composite z-score [7] | composite z-score (Torsin-1A (Homo sapiens) [8]) | composite z-score (Torsin-1A (Homo sapiens) [9]) | composite z-score [10] | z-score [11] | composite z-score [12] | z-score [13] | z-score [14] | z-score [15] | z-score [16] | z-score [17] | z-score [18] | z-score [19] | z-score [20] |
| --- | --- | --- | --- | --- | --- | --- | --- | --- | --- | --- | --- | --- | --- | --- | --- | --- | --- | --- | --- | --- |
| C=CCOC(=O)[C@H]1[C@@H]2C(=O)O[C@@H](c3ccccc3)[C@@H](c3ccccc3)N2[C@@H](c2ccc(OCCOC(=O)[C@H]3C[C@H]4C(=O)N[C@@H](CCCCNC(C)=O)C(=O)N4[C@H]3c3cccc(OCCO)c3)cc2)[C@]12C(=O)Nc1ccc(I)cc12 | 1.28 | -2.16 (inactive) | 0.437 (inactive) | 0.557 (inactive) | 0.133 (inactive) | 0.0123 | -0.431 | 0.96 | 0.763 | 2.46 | 0.831 (inactive) | -0.625 | 1.81 (inactive) | -0.285 (inactive) | 1.31 (inactive) | -1.61 (inactive) | 0.112 | -0.224 (inactive) | 0.68 (inactive) | -0.174 |
| CCOC(=O)C1=C[C@@H](C(C)(C)C)N(S(=O)(=O)c2ccc(C)cc2)[C@H]1c1cccc(Cl)c1 | 0.37 | -4.84 (inactive) | 1.52 (inactive) | 0.0798 (inactive) | -0.651 (inactive) | 1.37 | 0.18 | 0.224 | 0.695 | 0.163 | -1.11 (inactive) | 0.522 | 1.26 (inactive) | 1.03 (inactive) | 0.223 (inactive) | 0.39 (inactive) | -0.98 | -0.789 (inactive) | -0.842 (inactive) | 0.196 |
| CCCC=C(CCC)[C@@H](NC(=O)CCc1ccccc1)c1ccc(C(F)(F)F)cc1 | -0.0114 | -2.08 (inactive) | 0.715 (inactive) | -0.568 (inactive) | 0.318 (inactive) | 1.07 | 0.0374 | 0.983 | 0.801 | -0.37 | -1.56 (inactive) | 0.73 | 1.71 (inactive) | 0.542 (inactive) | 1.8 (inactive) | 1.01 (inactive) | 0.697 | -0.975 (inactive) | -1.6 (inactive) | 2.78 |
| C=C(C)C1CCC(C(O)C2C=CC3C(=O)N(C)C(=O)C3N2Nc2cc(OC)c(OC)c(OC)c2)CC1 (stereo not given) | 0.109 | 0.454 (inactive) | 0.253 (inactive) | 0.243 (inactive) | 0.516 (inactive) | 0.889 | 0.222 | -0.0834 | 0.44 | 1.11 | -1.67 (inactive) | 0.361 | 0.541 (inactive) | 0.61 (inactive) | -0.256 (inactive) | 0.901 (inactive) | -0.681 | -1.86 (inactive) | -2.78 (inactive) | -2.92 |
| C=CCC(OC(C)=O)[C@@H]1[C@@H](N(Cc2cccc3ccccc23)C(=O)Cc2ccc(F)cc2)c2cc(OCCCO)ccc2N1C(=O)c1ccc(-c2ccccc2)cc1 (stereo not given in full) | 0.364 | -0.227 (inactive) | -0.169 (inactive) | 1.44 (inactive) | 0.429 (inactive) | -0.153 | 0.066 | 0.143 | 0.102 | 0.246 | 0.341 (inactive) | 0.0184 | 0.616 (inactive) | 0.743 (inactive) | -0.402 (inactive) | -0.278 (inactive) | -0.18 | 0.227 (inactive) | 0.795 (inactive) | 1.77 |
| C=CCNC(=O)[C@@H]1[C@H]2C(=O)O[C@H](c3ccccc3)[C@H](c3ccccc3)N2[C@H](c2ccc(O)cc2)[C@@]12C(=O)Nc1ccc(C#CCC(C(=O)OC)C(=O)OC)cc12 | 0.0513 | -5.09 (inactive) | -1.02 (inactive) | -0.608 (inactive) | -0.746 (inactive) | 0.138 | -0.018 | 0.131 | 1.76 | 0.8 | -0.482 (inactive) | -0.0544 | 5.99 (inactive) | 0.792 (inactive) | 2.3 (inactive) | 0.319 (inactive) | -0.45 | 1.97 (inactive) | 0.448 (inactive) | 1.25 |
| C=CCC(OC(C)=O)[C@@H]1[C@@H](N(Cc2ccc(-c3ccccc3)cc2)C(=O)Cc2ccc(F)cc2)c2cc(OCCCO)ccc2N1C(=O)Cc1ccc2ccccc2c1 (stereo not given in full) | 0.261 | 0.189 (inactive) | -0.59 (inactive) | 0.367 (inactive) | 0.997 (inactive) | 0.612 | 0.038 | -0.194 | -0.0043 | -0.0096 | 0.882 (inactive) | 0.0774 | 1.84 (inactive) | 0.791 (inactive) | -0.205 (inactive) | 0.381 (inactive) | -0.199 | 0.587 (inactive) | 0.512 (inactive) | 1.88 |
| O=c1cccc(-c2ccco2)o1 | 0.302 | -0.768 (inactive) | 0.329 (inactive) | -0.518 (inactive) | 0.57 (inactive) | 0.721 | 0.0091 | 0.444 | 0.066 | 2.07 | -1.13 (inactive) | -0.103 | 0.128 (inactive) | 0.0564 (inactive) | -0.394 (inactive) | 0.143 (inactive) | -0.397 | 0.523 (inactive) | -0.772 (inactive) | -0.722 |
